D2 ag-1 = D2 dopamine receptor (human) agonism. P14416. HEK293 T-REx D2 cells, calcium flux agonist mode. activation, % at 2 µM. 340,000 compounds, 0.53% hits. AID 485358;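 active = activation over 3 SD above normal in the single-dose calcium agonist read, cut at about 30% in these data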
Target sequence (P14416 whole entry, looked up): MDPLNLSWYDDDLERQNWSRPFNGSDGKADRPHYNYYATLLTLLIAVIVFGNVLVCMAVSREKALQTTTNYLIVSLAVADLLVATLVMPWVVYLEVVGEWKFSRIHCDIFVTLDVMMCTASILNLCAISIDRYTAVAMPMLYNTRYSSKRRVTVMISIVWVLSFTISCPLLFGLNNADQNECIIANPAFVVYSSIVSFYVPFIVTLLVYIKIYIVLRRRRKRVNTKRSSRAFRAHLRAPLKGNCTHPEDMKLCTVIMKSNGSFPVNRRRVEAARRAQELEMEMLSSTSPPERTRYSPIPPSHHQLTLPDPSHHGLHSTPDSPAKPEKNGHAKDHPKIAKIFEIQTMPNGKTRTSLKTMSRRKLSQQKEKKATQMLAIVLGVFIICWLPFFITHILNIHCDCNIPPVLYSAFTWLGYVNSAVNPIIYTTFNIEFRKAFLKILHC
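In this primary screen, compounds producing a positive calcium signal within 180 s of addition to tetracycline-induced, force-coupled HEK293 Trex D2 cells are flagged; cells are dye-loaded with a no-wash calcium kit beforehand.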
D2 ag-2 = human D2 receptor agonism in beta-arrestin assay. P14416. DiscoveRx PathHunter D2 beta-arrestin, luminescence, 90 min; 100% = 57 uM dopamine signal. activation, % (concentration not given with the values). 360,000 compounds, 0.084% hits; in the data active = activation above about 40%; inconclusive = between about 15% and that limit
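Agonist mode: compounds alone added to overnight-plated D2 PathHunter cells for 90 min at 37 C, with 57 uM final dopamine (EC100) defining full response. Beta-arrestin recruitment detected by chemiluminescent reagent, read after 1 h at ambient temperature.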
D2 antagonist = antagonists of human D2 dopamine receptor. HEK293 TREx D2 cells, calcium flux, dopamine EC80. inhibition, % at 10 µM. 340,000 compounds, 2% hits. AID 485344; in the data active = inhibition above about 30%; inactive = below that, where a call was filed
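Overnight-induced (tetracycline, 30 C) HEK293 T-REx cells carrying force-coupled D2 receive a no-wash calcium dye, then compound, then EC80 dopamine at 180 s; signals are read kinetically throughout.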
D2 PAM-1 = positive allosteric modulators of human D2 dopamine receptor; P14416; HEK293 T-REx D2, calcium flux, EC20 dopamine potentiation; potentiation, % at 10 µM; 340,000 compounds, 0.34% hits;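 active = potentiation over 3 SD above the plate norm, cut at about 30% in these data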
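Tetracycline-induced Hek293 Trex D2 cells, force-coupled to calcium, loaded with no-wash calcium dye. Compound added with 180 s kinetic read for agonism, then EC20 dopamine and a further 180 s read for potentiation.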
D2 PAM-2 = human D2 receptor positive allosteric modulation; 360,000 compounds, 0.23% hits; potentiation, % (concentration not given with the values); DiscoveRx D2 beta-arrestin cells, luminescence, 90 min; 100% = 57 uM dopamine signal; in the data active = potentiation above about 50%; inconclusive = mostly about 30% to 49%
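PathHunter D2 cells, attached overnight at 37 deg C, received compound in DMSO plus dopamine at EC20 (50 nM final) for 90 min at 37 deg C. Beta-arrestin recruitment was read as luminescence after 1 h with detection reagent at ambient temperature.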
Large screens that a line does not name were inactive. This is a sample that favours compounds with a hit; in the whole collection about 2.4% have one here.

Oc1ccc2ccccc2c1C=Nc1ccccc1-c1nc2ccccc2[nH]1	D2 antagonist 41.4, D2 PAM-2 53.0
CC1CCN(S(=O)(=O)c2cn(CC(=O)Nc3ccc(F)cc3)c(=O)c3ccccc23)CC1	none (no result: D2 ag-2, D2 antagonist, D2 PAM-2)
CCCCS(=O)(=O)N1C2=NC(C(=O)OC)=C(C(=O)OC)[C@@H]3N(C)c4ccc(OC)cc4[C@]23C[C@H]1C(=O)OC	D2 antagonist 34
Cc1cc(NS(=O)(=O)c2c(C)[nH]c(=O)[nH]c2=O)ccc1Br	D2 antagonist 40.8
Cc1c(Br)c([N+](=O)[O-])nn1CC(=O)NC1CCCCCC1	D2 antagonist 41.5
COc1ccc(NC(=O)Nc2nnc(-c3ccccc3F)s2)cc1	D2 antagonist 41
CC(=O)C(C)Oc1ncn(-c2ccccc2)n1 (stereo not drawn)	D2 antagonist 33
Cc1ccc(NCc2cccc(B(O)O)c2)cc1	none (no result: D2 ag-1, D2 antagonist, D2 PAM-1, D2 PAM-2)
O=c1c2sc3ccccc3c2n(Cc2ccc(F)cc2Cl)c(=O)n1Cc1ccccc1	none (no result: D2 ag-2, D2 antagonist, D2 PAM-2)
COc1ccc(Br)cc1/C=C/C(=O)Nc1ccc2ccccc2c1	none
Cc1ccc(NC(=O)CN2C(=O)C(c3ccc(F)cc3)=NC2(C)C)c(C)c1	none (no result: D2 ag-2, D2 antagonist, D2 PAM-2)
CCOc1ccc(OCCSc2nc3ccccc3[nH]2)cc1	D2 PAM-1 32.2
Cc1nc(N2CCN(c3ccccn3)CC2)c2c(C)c(C(=O)N3CCN(c4cccc(Cl)c4)CC3)sc2n1	D2 PAM-1 31
O=C(c1ccccc1)N1CCN(c2ccccc2F)CC1	none
O=C(Nc1cc(-c2nc3cc(Cl)ccc3o2)ccc1Cl)c1cc2ccccc2o1	none (no result: D2 ag-2, D2 antagonist, D2 PAM-2)
Cc1cccc(C)c1NC(=S)N(C)CCc1ccccn1	none
O=C(N/N=C/c1cn(-c2ccccc2)nc1-c1cc2ccccc2o1)c1ccccc1Br	none
O=C(O)c1cc(S(=O)(=O)O)ccc1O	D2 antagonist 42
COc1ccc(C/C(N)=N/OC(=O)c2cccc([N+](=O)[O-])c2)cc1	D2 PAM-2 51
COc1ccccc1NC(=O)CCN1C(=O)C2CC=CCC2C1=O (stereo not drawn)	none
CCOC(=O)c1[nH]c2ccccc2c1NC(=O)c1cc(OC)c(OC)c(OC)c1	none (no result: D2 ag-1, D2 antagonist, D2 PAM-1)
N#Cc1c(-c2ccccc2)nc(SCc2cccc(Cl)c2)[nH]c1=O	D2 antagonist 30
CCc1nc(Nc2ccc(F)c(Cl)c2)c2c3c(sc2n1)CCCC3	none (no result: D2 ag-2, D2 antagonist, D2 PAM-2)
COc1ccc(-c2nc(NC(=O)c3[nH]c(C)c(C(C)=O)c3C)sc2C)cc1	D2 PAM-1 31
Cc1cccc(N2CCN(C(=O)COc3ccc4c(C)cc(=O)oc4c3C)CC2)c1C	D2 PAM-1 39
C=CCNC(=O)c1onc(CSc2ccccc2)c1C(=O)O	D2 antagonist 31.8
Oc1ccccc1Cn1c(-c2ccccc2O)nc2ccccc21	D2 antagonist 33.6
COc1ccc(NS(=O)(=O)c2cc(Br)cc3c2N(C(C)=O)CC3)cc1	D2 antagonist 63
CCOc1ccc(N2CC(C(=O)N3CCCc4ccccc43)CC2=O)cc1 (stereo not drawn)	D2 antagonist 56 (no result: D2 PAM-1)
CN(C(=O)CSc1nc2ccc(NC(=O)c3ccco3)cc2s1)c1ccccc1	none (no result: D2 ag-2, D2 antagonist, D2 PAM-2)
O=C(Cc1ccc(Cl)cc1)Nc1ccc2oc(=O)ccc2c1	none
O=C1N/C(=N/c2ccccn2)SC1Cc1ccccc1 (stereo not drawn)	none
CCCCCOC(=O)Cn1c(=O)c2c(nc(N3CCOCC3)n2C)n(C)c1=O	none
c1ccc(-c2ccccc2OCCCCN2CCCCC2)cc1	D2 antagonist 75
CC(=O)Nc1ccc(NC(=O)COc2cc(O)c3c(c2)OC(C)(C)CC3=O)cc1	none
CC(C)CNC(=O)COC(=O)c1ccc([N+](=O)[O-])cc1Cl	D2 PAM-2 57
COc1cc(/C=C(\C#N)c2nc3ccccc3[nH]2)cc(OC)c1O	D2 ag-1 36
CCN(C(=O)COC(=O)C1CCC(C(C)(C)C)CC1)c1c(N)n(Cc2ccccc2)c(=O)[nH]c1=O (stereo not drawn)	none (no result: D2 ag-1, D2 antagonist, D2 PAM-1)
CN(C)S(=O)(=O)c1ccc(NC(=O)N2CCN(c3ccccc3)CC2)cc1	none
O=C(COC(=O)CCNS(=O)(=O)c1ccccc1F)Nc1nnc(-c2ccccc2)o1	D2 antagonist 32
Cc1ccc(C2C(C(=O)c3cccs3)=C(O)C(=O)N2CCN2CCOCC2)o1 (stereo not drawn)	D2 PAM-1 37.8
OCC[C@@H]1C[C@@H](O)[C@H](O)[C@]2(OCCCc3ccccc32)O1	none

Screens as filed in PubChem BioAssay.
